From ChEMBL document CHEMBL3988442, “University of Dundee, Small-Polar-MMV Screening Library” (2021)

What follows are compounds tested against T1, Tyrosyl-tRNA synthetase, putative (Trypanosoma cruzi (strain CL Brener)) (UniProt Q4DSP6) (assay: Trypanosoma cruzi tyrosyl tRNA synthetase (TcYRS) _High Tyrosine SOP). Conditions: 30 µM.
T1 sequence (whole entry): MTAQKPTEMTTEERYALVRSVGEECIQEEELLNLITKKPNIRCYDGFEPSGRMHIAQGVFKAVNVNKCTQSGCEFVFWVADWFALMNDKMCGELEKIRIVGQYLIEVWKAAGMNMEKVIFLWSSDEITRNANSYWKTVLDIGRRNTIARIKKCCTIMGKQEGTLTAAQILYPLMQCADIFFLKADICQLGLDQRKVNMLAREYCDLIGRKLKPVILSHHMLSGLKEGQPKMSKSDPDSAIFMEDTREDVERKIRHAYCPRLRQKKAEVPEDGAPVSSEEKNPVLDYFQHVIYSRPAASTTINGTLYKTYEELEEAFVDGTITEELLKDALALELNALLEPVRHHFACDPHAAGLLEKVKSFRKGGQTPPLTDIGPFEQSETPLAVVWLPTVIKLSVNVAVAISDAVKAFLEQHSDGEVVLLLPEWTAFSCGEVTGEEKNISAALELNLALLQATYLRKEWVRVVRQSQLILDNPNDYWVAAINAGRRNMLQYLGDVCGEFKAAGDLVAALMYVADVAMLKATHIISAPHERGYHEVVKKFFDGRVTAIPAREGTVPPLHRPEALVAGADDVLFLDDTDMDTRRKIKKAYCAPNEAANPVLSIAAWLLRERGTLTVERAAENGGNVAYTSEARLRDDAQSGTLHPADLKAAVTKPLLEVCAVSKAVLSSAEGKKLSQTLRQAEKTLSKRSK
Assay type: functional
Parameters: scale not given: direction of the effect not stated beside the values

Structure (SMILES)	Percent Effect
COCCN1CC[C@@H]2O[C@@H](COCC(=O)N3CCCC3)CC[C@@H]21	7.29%
O=C(c1ccc[nH]1)N1CCCC(c2cc(C(F)(F)F)[nH]n2)C1 (stereo not drawn)	3.45%
O=C(c1coc(COc2cccc(F)c2)n1)N1CC[C@H](O)[C@@H](O)C1	5.82%
Cc1nnc2n1CCN(CCOc1ccccc1)C2	2.08%
c1ccc(OCCN2CCCC(c3noc(C4CC4)n3)C2)cc1 (stereo not drawn)	-4.92%
Cn1ccc(CN2CCC(OCCc3ccccc3)CC2)cc1=O	0.971%
COC1COC2(CCN(Cc3ccccc3Cl)CC2)C1 (stereo not drawn)	-2.12%
COc1cccc(S(=O)(=O)N2CCn3cnc(COCC4CC4)c3C2)c1	3.12%
Cc1ncsc1C(=O)N(C)CCc1ccncc1	2.45%
Cc1cc(C)n(C2CCCN(C(=O)Cc3csc(C)n3)C2)n1 (stereo not drawn)	4.43%
O=C(NCCNc1cnccn1)N1CCN(Cc2cccnc2)CC1	7.29%
Cc1cc(NC(=O)NCC(C)O)n(C)n1 (stereo not drawn)	2.45%
CCc1nccn1C1CCCN(C(=O)c2cnn(C)c2C2CC2)C1 (stereo not drawn)	3.45%
CCOCC(O)CN1CCN(C(=O)c2cccnc2OC)CC1 (stereo not drawn)	3.88%
O=C(CN1CCc2cncnc2C1)NCCOc1ccccc1	25.1%
Cc1nc(N2CCCCC2)ncc1C(=O)N1CC(C)(C)[C@@](C)(O)C1	8.6%
c1cncc(-c2nccc(CN3CCCC3)n2)c1	9.68%
O=C(NC1CCCC1)N1CCCC(c2nccn2Cc2ccncc2)C1 (stereo not drawn)	4.21%
Cc1cc(CN2CCOC(CN(C)c3cccnn3)C2)no1 (stereo not drawn)	0.952%
Cn1cc(CNCCn2cccn2)c(-c2cccnc2)n1	-1.07%

Structure (SMILES)	Percent Effect
O=C1NC2(CCN(C(=O)c3ccccc3)CC2)CC1c1cccnc1 (stereo not drawn)	6.25%
Cc1cnn(CC2CCCN2Cc2coc(-c3ccccc3)n2)c1 (stereo not drawn)	3.23%
Cc1nc(CN2CCOCC3(CCN(c4cccnc4)CC3)C2)cs1	3.96%
CNS(=O)(=O)c1ccc(C(=O)N2CCCC2Cc2ccccc2)o1 (stereo not drawn)	4.43%
CN(CCC(F)(F)F)C(=O)[C@H]1CSCN1C(=O)OC(C)(C)C	1.07%
O=C(CN1CCOC(Cn2cccn2)C1)Nc1nncs1 (stereo not drawn)	9.52%
CS(=O)(=O)NC1CCCN(C(=O)NCc2cc[nH]n2)C1 (stereo not drawn)	8.57%
c1cnc2c(c1)cc(C1CCOCC1)n2CCN1CCOCC1	3.23%
CN(C)C(=O)COCc1cncc2c1CCN(Cc1nccn1C)C2	6.45%
CN(C)S(=O)(=O)N1C[C@@H]2CC[C@H](C1)N(Cc1ccc3nsnc3c1)C2	2.1%
CN(C)C(CNC(=O)c1cccc(-n2cnnn2)c1)c1ccccc1Cl (stereo not drawn)	3.23%
Cc1cc(C)n(CC2CN(Cc3cscn3)CCO2)n1 (stereo not drawn)	7.35%
Cc1ccc(NC2CCN(C(=O)c3c(C)noc3C)CC2)nn1	3.43%
Cc1nc(N2CCOCC2)nc2c1CCN(C(=O)NC1CCCC1)CC2	-2.12%
CCOc1nnc(CN(C)CC2CCCN2c2cccnn2)s1 (stereo not drawn)	3.19%
CN1N=C(C(=O)N(Cc2ccco2)C2CC2)CCC1=O	4.25%
COc1cccc(CNC(CN2CCN(C)CC2)c2ccccc2)c1 (stereo not drawn)	1.07%
Cc1csc2c(=O)n3c(nc12)CCN(C(=O)c1cccnc1)CC3	4.3%
CC(C)n1ncc2cc(NC(=O)N3CCC(N4CCCC4)C3)cnc21 (stereo not drawn)	-7.92%

Each compound was assayed against T1, Tyrosyl-tRNA synthetase, putative (Trypanosoma cruzi (strain CL Brener)) (assay: Trypanosoma cruzi tyrosyl tRNA synthetase (TcYRS) SOP). Conditions: 30 µM.
Assay type: functional
Parameters: scale not given: direction of the effect not stated beside the values

Structure (SMILES)	Percent Effect
COCCN1CC[C@@H]2O[C@@H](COCC(=O)N3CCCC3)CC[C@@H]21	13.6%
O=C(c1ccc[nH]1)N1CCCC(c2cc(C(F)(F)F)[nH]n2)C1 (stereo not drawn)	6.17%
O=C(c1coc(COc2cccc(F)c2)n1)N1CC[C@H](O)[C@@H](O)C1	9.76%
Cc1nnc2n1CCN(CCOc1ccccc1)C2	0%
c1ccc(OCCN2CCCC(c3noc(C4CC4)n3)C2)cc1 (stereo not drawn)	1.24%
Cn1ccc(CN2CCC(OCCc3ccccc3)CC2)cc1=O	0%
COC1COC2(CCN(Cc3ccccc3Cl)CC2)C1 (stereo not drawn)	5.13%
COc1cccc(S(=O)(=O)N2CCn3cnc(COCC4CC4)c3C2)c1	5%
Cc1ncsc1C(=O)N(C)CCc1ccncc1	4.88%
Cc1cc(C)n(C2CCCN(C(=O)Cc3csc(C)n3)C2)n1 (stereo not drawn)	-3.8%
O=C(NCCNc1cnccn1)N1CCN(Cc2cccnc2)CC1	20.2%
Cc1cc(NC(=O)NCC(C)O)n(C)n1 (stereo not drawn)	12.2%
CCc1nccn1C1CCCN(C(=O)c2cnn(C)c2C2CC2)C1 (stereo not drawn)	6.17%
CCOCC(O)CN1CCN(C(=O)c2cccnc2OC)CC1 (stereo not drawn)	0%
O=C(CN1CCc2cncnc2C1)NCCOc1ccccc1	25.9%
Cc1nc(N2CCCCC2)ncc1C(=O)N1CC(C)(C)[C@@](C)(O)C1	6.17%
c1cncc(-c2nccc(CN3CCCC3)n2)c1	14.3%
O=C(NC1CCCC1)N1CCCC(c2nccn2Cc2ccncc2)C1 (stereo not drawn)	5.13%
Cc1cc(CN2CCOC(CN(C)c3cccnn3)C2)no1 (stereo not drawn)	2.35%
Cn1cc(CNCCn2cccn2)c(-c2cccnc2)n1	1.24%

Structure (SMILES)	Percent Effect
O=C1NC2(CCN(C(=O)c3ccccc3)CC2)CC1c1cccnc1 (stereo not drawn)	13.6%
Cc1cnn(CC2CCCN2Cc2coc(-c3ccccc3)n2)c1 (stereo not drawn)	5%
Cc1nc(CN2CCOCC3(CCN(c4cccnc4)CC3)C2)cs1	11%
CNS(=O)(=O)c1ccc(C(=O)N2CCCC2Cc2ccccc2)o1 (stereo not drawn)	16.1%
CN(CCC(F)(F)F)C(=O)[C@H]1CSCN1C(=O)OC(C)(C)C	2.5%
O=C(CN1CCOC(Cn2cccn2)C1)Nc1nncs1 (stereo not drawn)	18.8%
CS(=O)(=O)NC1CCCN(C(=O)NCc2cc[nH]n2)C1 (stereo not drawn)	21.2%
c1cnc2c(c1)cc(C1CCOCC1)n2CCN1CCOCC1	11.7%
CN(C)C(=O)COCc1cncc2c1CCN(Cc1nccn1C)C2	13.6%
CN(C)S(=O)(=O)N1C[C@@H]2CC[C@H](C1)N(Cc1ccc3nsnc3c1)C2	12.8%
CN(C)C(CNC(=O)c1cccc(-n2cnnn2)c1)c1ccccc1Cl (stereo not drawn)	10%
Cc1cc(C)n(CC2CN(Cc3cscn3)CCO2)n1 (stereo not drawn)	21.9%
Cc1ccc(NC2CCN(C(=O)c3c(C)noc3C)CC2)nn1	12.2%
Cc1nc(N2CCOCC2)nc2c1CCN(C(=O)NC1CCCC1)CC2	0%
CCOc1nnc(CN(C)CC2CCCN2c2cccnn2)s1 (stereo not drawn)	10.4%
CN1N=C(C(=O)N(Cc2ccco2)C2CC2)CCC1=O	5.2%
COc1cccc(CNC(CN2CCN(C)CC2)c2ccccc2)c1 (stereo not drawn)	3.7%
Cc1csc2c(=O)n3c(nc12)CCN(C(=O)c1cccnc1)CC3	6.49%
CC(C)n1ncc2cc(NC(=O)N3CCC(N4CCCC4)C3)cnc21 (stereo not drawn)	23.2%
